Laboratory results published in PubChem BioAssay.
Active and inactive are the calls of the source.

How the values were obtained:
[1] = system: Plasmodium falciparum Sir2 (PF13_0152, Sir2A); assay: pfSir2 binders on small-molecule microarrays, primary screen, biochemical, small-molecule microarray, 635 nm fluorescence (AID 1098); details: small-molecule microarray binding, fluorescence 635 nm; higher = more signal;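 further: score merges spot fluorescence intensity with its signal-to-noise ratio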
[2] = small-molecule microarray binders of probe aDKK1, primary screen, biochemical, biotinylated probe, 635/667 nm fluorescence (AID 1099); details: higher = more signal;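 further: score merges 667nm spot fluorescence with signal to noise across triplicate slides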
[3] = small-molecule microarray binders of probe aCHRDL2, primary screen, biochemical, biotinylated probe, 635/667 nm fluorescence (AID 1100); details: higher = more signal
[4] = splicing luciferase reporter signal modulators, primary screen, spliceosome inhibition project, cell-based, HEK293, splice +/- reporter (AID 1101); details: luminescence, 24 h, higher = more signal, called active from +8 up or from −8 down;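 further: HEK293 cells carrying a splicing-competent luciferase reporter gene; test concentration not given here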
[5] = target: Fibroblast growth factor 10 (Homo sapiens) (UniProt O15520); assay: FGF10 binders on small-molecule microarrays, primary screen, biochemical, small-molecule microarray, 635 nm fluorescence (AID 1102); details: FGF10 binding, fluorescence 635 nm, higher = more signal
Chain of Fibroblast growth factor 10 (Homo sapiens) (O15520 whole entry, looked up): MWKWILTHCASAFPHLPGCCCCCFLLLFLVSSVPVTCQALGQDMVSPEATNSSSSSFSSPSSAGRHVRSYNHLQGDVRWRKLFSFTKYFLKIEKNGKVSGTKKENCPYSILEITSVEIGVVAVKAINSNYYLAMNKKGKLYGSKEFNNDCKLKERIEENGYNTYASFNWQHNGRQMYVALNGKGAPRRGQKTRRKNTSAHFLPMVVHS

[6] = system: glycogen synthase kinase-3 (GSK3A per assay name; protocol says GSK3B); assay: GSK3 binders on small-molecule microarrays, primary screen, biochemical, small-molecule microarray, 635 nm fluorescence, GSK3A (AID 1103); details: small-molecule microarray binding, fluorescence 635 nm; higher = more signal; further: the record names both GSK3A and GSK3B
[7] = target: Epidermal growth factor receptor (Homo sapiens) (UniProt P00533); assay: EGFR binders on small-molecule microarrays, primary screen, biochemical, small-molecule microarray, 635 nm fluorescence (AID 1104); details: EGFR binding, higher = more signal;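 further: score merges 667 nm emission intensity with spot signal to noise over triplicate slides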
Chain of Epidermal growth factor receptor (Homo sapiens) (P00533 whole entry, looked up): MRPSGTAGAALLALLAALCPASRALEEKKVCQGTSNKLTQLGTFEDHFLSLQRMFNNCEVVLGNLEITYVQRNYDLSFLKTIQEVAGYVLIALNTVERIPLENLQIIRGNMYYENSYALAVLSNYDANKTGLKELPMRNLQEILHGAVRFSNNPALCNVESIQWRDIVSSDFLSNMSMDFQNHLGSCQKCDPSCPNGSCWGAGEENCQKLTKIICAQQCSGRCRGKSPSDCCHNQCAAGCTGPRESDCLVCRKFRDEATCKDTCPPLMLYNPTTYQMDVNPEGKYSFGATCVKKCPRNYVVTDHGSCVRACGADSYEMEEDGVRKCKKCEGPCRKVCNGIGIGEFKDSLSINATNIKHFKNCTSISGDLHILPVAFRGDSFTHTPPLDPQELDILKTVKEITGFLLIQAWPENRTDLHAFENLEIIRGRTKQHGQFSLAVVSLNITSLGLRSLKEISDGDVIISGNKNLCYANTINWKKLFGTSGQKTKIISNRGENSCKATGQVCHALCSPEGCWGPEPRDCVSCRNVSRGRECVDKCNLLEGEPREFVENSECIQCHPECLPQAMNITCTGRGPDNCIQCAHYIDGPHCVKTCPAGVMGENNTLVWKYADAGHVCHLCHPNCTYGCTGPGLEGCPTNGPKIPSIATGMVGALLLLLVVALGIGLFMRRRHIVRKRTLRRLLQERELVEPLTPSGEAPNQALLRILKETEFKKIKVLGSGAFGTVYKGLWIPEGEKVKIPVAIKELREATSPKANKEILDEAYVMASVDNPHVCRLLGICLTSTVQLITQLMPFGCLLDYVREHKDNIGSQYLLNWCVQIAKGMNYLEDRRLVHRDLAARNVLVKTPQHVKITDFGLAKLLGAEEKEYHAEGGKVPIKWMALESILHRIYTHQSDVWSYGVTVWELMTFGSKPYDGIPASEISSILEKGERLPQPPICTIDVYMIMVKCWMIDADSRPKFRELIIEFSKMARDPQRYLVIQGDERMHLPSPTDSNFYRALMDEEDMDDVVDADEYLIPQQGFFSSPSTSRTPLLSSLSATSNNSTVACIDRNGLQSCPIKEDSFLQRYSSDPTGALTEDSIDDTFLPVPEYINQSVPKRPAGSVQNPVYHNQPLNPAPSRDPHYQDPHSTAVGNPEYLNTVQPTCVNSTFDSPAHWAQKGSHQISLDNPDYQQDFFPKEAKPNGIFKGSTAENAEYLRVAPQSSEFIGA

[8] = target: Follistatin-related protein 3 (Homo sapiens) (UniProt O95633); assay: FSTL3 binders on small-molecule microarrays, primary screen, biochemical, small-molecule microarray, 635 nm fluorescence (AID 1105); details: FSTL3 binding, higher = more signal;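 further: score merges emission near 667 nm and signal to noise per printed spot across three slides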
Chain of Follistatin-related protein 3 (Homo sapiens) (O95633 whole entry, looked up): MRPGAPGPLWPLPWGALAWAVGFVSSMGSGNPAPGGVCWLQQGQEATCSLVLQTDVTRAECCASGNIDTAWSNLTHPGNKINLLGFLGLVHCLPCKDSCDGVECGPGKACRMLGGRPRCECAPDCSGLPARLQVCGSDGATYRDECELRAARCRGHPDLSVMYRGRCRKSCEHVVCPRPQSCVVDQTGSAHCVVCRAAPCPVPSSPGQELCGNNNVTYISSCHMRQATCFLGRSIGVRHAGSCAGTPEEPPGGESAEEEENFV

[9] = target: Dickkopf-related protein 1 (Homo sapiens) (UniProt O94907); assay: DKK1 binders on small-molecule microarrays, primary screen, biochemical, small-molecule microarray, 635 nm fluorescence scan (AID 1106); details: DKK1 binding, higher = more signal;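 further: score merges emission near 667 nm with signal to noise over three replicate slides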
Chain of Dickkopf-related protein 1 (Homo sapiens) (O94907 whole entry, looked up): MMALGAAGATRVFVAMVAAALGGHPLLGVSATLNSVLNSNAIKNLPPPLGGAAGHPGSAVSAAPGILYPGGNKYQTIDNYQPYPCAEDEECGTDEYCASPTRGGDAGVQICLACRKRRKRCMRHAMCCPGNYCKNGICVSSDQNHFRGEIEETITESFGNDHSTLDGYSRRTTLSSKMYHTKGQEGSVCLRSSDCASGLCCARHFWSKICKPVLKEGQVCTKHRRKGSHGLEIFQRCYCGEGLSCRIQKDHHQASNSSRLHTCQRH

[10] = system: Inhibin beta A chain (activin A); assay: INHBA (activin A) binders on microarrays, primary screen, biochemical, small-molecule microarray, 635 nm fluorescence scan (AID 1107); details: small-molecule microarray binding, higher = more signal;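 further: mouse activin A protein probed at 4.33 µg/mL on printed slides; score merges bound-protein fluorescence near 667 nm with spot signal-to-noise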
[11] = system: Human papillomavirus type 1a protein E7 (residues 44-93); assay: HPV1a E7 fragment binders on microarrays, primary screen, biochemical, small-molecule microarray, residues 44-93, 635 nm fluorescence (AID 1108); details: small-molecule microarray binding, fluorescence 635 nm; higher = more signal;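 further: E7 fragment applied at 1 µg/mL in TBST for 1 h at 4 C; score combines spot fluorescence with its signal to noise ratio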
[12] = modulators of HCV replicon luciferase signal, primary screen, HCV replication inhibitor project, Huh7 cells, luciferase reporter (AID 1109); details: 48 h, higher = more signal;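 further: huh7 hepatoma cells harbouring a luciferase neomycin HCV replicon reporter; luciferase luminescence as measure of HCV replicon replication; test concentration not given here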
[13] = target: Left-right determination factor 2 (Homo sapiens) (UniProt O00292); assay: LEFTY2 binders on small-molecule microarrays, primary screen, biochemical, small-molecule microarray, 635 nm fluorescence scan (AID 1110); details: LEFTY2 binding, higher = more signal
Chain of Left-right determination factor 2 (Homo sapiens) (O00292 whole entry, looked up): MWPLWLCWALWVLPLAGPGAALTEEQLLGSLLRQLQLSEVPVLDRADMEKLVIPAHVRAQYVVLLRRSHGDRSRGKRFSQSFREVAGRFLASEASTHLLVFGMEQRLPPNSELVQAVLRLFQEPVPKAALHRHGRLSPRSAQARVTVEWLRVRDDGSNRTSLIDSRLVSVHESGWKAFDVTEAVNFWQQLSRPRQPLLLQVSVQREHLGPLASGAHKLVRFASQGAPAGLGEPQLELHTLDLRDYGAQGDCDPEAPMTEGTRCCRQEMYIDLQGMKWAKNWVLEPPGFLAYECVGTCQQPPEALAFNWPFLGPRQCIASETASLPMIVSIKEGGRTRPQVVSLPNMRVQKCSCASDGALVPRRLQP

[14] = target: Calmodulin-1 (Homo sapiens) (UniProt P0DP23); assay: CALM1 binders on microarrays, EGTA buffer, profiling panel, biochemical, small-molecule microarray, Cy5-labelled CALM1 (AID 1111); details: Cy5-CALM1 binding fluorescence, higher = more signal;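 further: labelled calmodulin applied in Tris saline Tween buffer holding calcium plus EGTA and DTT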
[15] = target: Calmodulin-1 (Homo sapiens) (UniProt P0DP23); assay: calcium-bound CALM1 binders on microarrays, profiling panel, artefact control for SMM control-protein annotation, biochemical, small-molecule microarray, Cy5-labelled CALM1, plus calcium (AID 1112); details: Cy5-CALM1 binding fluorescence, higher = more signal;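 further: score merges spot fluorescence with signal to noise from triplicate slides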
[16] = small-molecule microarray binders of probe aWnt5a, primary screen, biochemical, biotinylated probe, 635/667 nm fluorescence (AID 1113); details: higher = more signal;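 further: score merges 667 nm fluorescence intensity with signal-to-noise per printed feature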
[17] = small-molecule microarray binders of probe aShh, primary screen, biochemical, biotinylated probe, 635/667 nm fluorescence (AID 1114); details: higher = more signal;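 further: probe is biotin-labelled aShh protein from a stem cell growth factor screen; measures binding of labelled protein to compounds printed on the slide; score merges feature fluorescence at 667 nm with signal-to-noise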
[18] = small-molecule microarray binders of probe aNog, primary screen, biochemical, biotinylated probe, 635/667 nm fluorescence (AID 1115); details: higher = more signal;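 further: probe is biotinylated aNog protein used at 0.15 µg/mL for 1 h at 4 C; z-score combines 667 nm fluorescence of each spot with its signal to noise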
[19] = target: Torsin-1A-interacting protein 1 (Homo sapiens) (UniProt Q5JTV8); assay: LAP1 binders from COS7 cell lysate, primary screen, small-molecule microarray, 635/667 nm fluorescence (AID 1116); details: COS7-hLAP1 lysate binding, 635 nm fluorescence, higher = more signal
Chain of Torsin-1A-interacting protein 1 (Homo sapiens) (Q5JTV8 whole entry, looked up): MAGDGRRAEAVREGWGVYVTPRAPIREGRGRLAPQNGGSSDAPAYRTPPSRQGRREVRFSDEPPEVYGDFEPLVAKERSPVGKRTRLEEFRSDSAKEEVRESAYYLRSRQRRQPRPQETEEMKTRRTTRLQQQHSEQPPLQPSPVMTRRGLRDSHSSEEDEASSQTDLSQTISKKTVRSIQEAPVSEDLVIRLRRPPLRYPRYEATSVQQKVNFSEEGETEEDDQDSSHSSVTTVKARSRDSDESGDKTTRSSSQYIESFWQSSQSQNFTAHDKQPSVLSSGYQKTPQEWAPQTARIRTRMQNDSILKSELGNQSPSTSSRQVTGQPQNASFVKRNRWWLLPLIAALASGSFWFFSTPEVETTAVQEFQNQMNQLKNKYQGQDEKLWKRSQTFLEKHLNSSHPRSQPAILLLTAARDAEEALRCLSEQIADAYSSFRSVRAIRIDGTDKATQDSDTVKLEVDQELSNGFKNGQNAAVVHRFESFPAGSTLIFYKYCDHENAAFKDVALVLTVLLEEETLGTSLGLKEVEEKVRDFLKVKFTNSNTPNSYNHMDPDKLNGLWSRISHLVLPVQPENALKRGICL

[20] = target: Alpha-bungarotoxin (Bungarus multicinctus) (UniProt P60615); assay: alpha-bungarotoxin binders on microarray, profiling panel, artefact control for SMM control protein annotation, biochemical, small-molecule microarray, Alexa647 label, 635/667 nm fluorescence (AID 1117); details: alpha-BTX-A647 binding fluorescence, higher = more signal
Chain of Alpha-bungarotoxin (Bungarus multicinctus) (P60615 whole entry, looked up): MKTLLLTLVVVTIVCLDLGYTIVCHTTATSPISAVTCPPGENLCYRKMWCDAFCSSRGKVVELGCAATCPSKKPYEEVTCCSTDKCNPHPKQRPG

Row | Structure (SMILES) | composite z-score [1] | composite z-score [2] | composite z-score [3] | z-score [4] | composite z-score [5] | composite z-score [6] | composite z-score [7] | composite z-score [8] | composite z-score [9] | composite z-score [10] | composite z-score [11] | z-score [12] | composite z-score [13] | composite z-score [14] | composite z-score [15] | composite z-score [16] | composite z-score [17] | composite z-score [18] | composite z-score [19] | composite z-score [20]
1 | CC(C)NC(=O)[C@@H]1c2ccccc2C(=O)N(C(C)C)[C@H]1c1ccc(CO)cc1 | -0.509 | -0.29 | 0.91 | -0.0664 (inactive) | -0.633 | 0.134 | -1 | -0.994 | -1.72 | -0.751 | 1.42 | -0.152 | -0.597 | -0.639 | -0.128 | -0.228 | -0.291 | -0.196 | 1.69 | -0.558
2 | CCCCN1CC=CC23O[C@@H]4C=CCOC(=O)[C@@H]4[C@H]2C(=O)N(CCCCCCO)[C@@H]3C1=O (stereo not given in full) | 1.77 | 0.159 | 0.552 | 0.381 (inactive) | -0.988 | -1 | -1.5 | -1.38 | -1.28 | 0.65 | -0.477 | -0.672 | -1.18 | -1.01 | 0.224 | -0.203 | -0.138 | 0.193 | 1.41 | -1.35
3 | CC=CC(O)C1C=CC2C(=O)N(C)C(=O)C2N1N(c1ccccc1)c1ccccc1 (stereo not given) | 0.293 | -0.0262 | 0.211 | 1.06 (inactive) | 0.128 | -0.343 | 1.19 | -0.315 | 0.653 | 1.12 | -1.28 | -0.332 | 0.36 | -0.54 | -1.3 | -0.104 | -0.0769 | -0.0281 | 1.13 | 0.721
4 | C=C(C)[C@@H]1CC=C(C(O)C2C=CC3C(=O)NC(=O)C3N2Nc2ccc(Cl)cc2Cl)CC1 (stereo not given in full) | 0.576 | 0.802 | 1.3 | 0.172 (inactive) | 0.276 | 0.289 | 0.433 | 1.06 | 0.414 | 1.66 | 0.762 | -0.537 | 0.216 | 2.19 | 1.21 | 0.0328 | -0.0271 | 1.61 | 0.584 | 2.26
5 | COC(=O)c1c(CC[C@@H](CO)NC(=O)N[C@H](Cc2ccccc2)Cn2cc(-c3ccccn3)nn2)oc(C(C)=O)c1C(=O)OC | 1.48 | -0.123 | -0.379 | 1.01 (inactive) | 0.384 | 0.17 | -0.371 | -0.15 | -0.328 | -0.285 | 0.538 | -0.563 | -0.0385 | 0.475 | -0.556 | -0.124 | -0.304 | -0.158 | 1.79 | 1.08
6 | NC(=O)[C@@H]1[C@H]2C(=O)O[C@H](c3ccccc3)[C@H](c3ccccc3)N2[C@H](c2ccc(OCCO)cc2)[C@@]12C(=O)Nc1ccc(C#CC3=CCCCC3)cc12 | 1.36 | -0.134 | -0.233 | -0.857 (inactive) | 1.21 | 1.32 | 0.544 | 0.588 | 0.372 | 0.357 | 1.36 | -3.2 | 0.759 | 0.658 | -0.223 | 0.0182 | 0.031 | 0.0415 | 1.06 | 0.711
7 | C[N+](C)(C)CCCC[C@@H]1NC(=O)[C@@H]2C[C@H](C(=O)NCCCCCCNC(=O)CS)[C@H](c3ccc(O)cc3)N2C1=O | 1.09 | -0.0559 | 0.492 | 0.00498 (inactive) | -0.387 | -1.28 | -0.502 | -1.58 | -0.141 | -0.655 | -0.421 | 0.164 | -0.638 | -0.4 | -0.281 | -0.237 | -0.304 | -0.0721 | 0.958 | 1.33
8 | COC(=O)[C@@]1(Cc2ccc(OC)cc2)[C@H]2c3cc(C(=O)N4CCCC4)n(CCc4ccc(O)c(O)c4)c3C[C@H]2CN1C(=O)c1ccccc1 | 1.49 | 0.845 | 1.35 | -0.73 (inactive) | 0.0136 | 0.0777 | -0.352 | -0.269 | -0.45 | 1.76 | -1.4 | -1.1 | -0.618 | 1.39 | 0.679 | -0.0057 | -0.0977 | 1.12 | 2.24 | 0.0407
9 | CC1CC/C=C\[C@H]2OC34C=CCN(Cc5ccccc5)C(=O)[C@H]3N(C(C)CO)C(=O)[C@@H]4C2C(=O)O1 (stereo not given in full) | -0.588 | -0.169 | -0.506 | 0.441 (inactive) | 0.0204 | -0.444 | -0.492 | 0.196 | 0.33 | 0.951 | -1.75 | -0.514 | 0.267 | -0.756 | -0.857 | -0.148 | 0.0952 | -0.193 | -0.457 | -0.463
10 | COCCOC(=O)N1C(=O)[C@@]2(c3cc(C#Cc4ccc(OC)cc4)ccc31)[C@H](c1ccc(O)cc1)N1[C@H](c3ccccc3)[C@H](c3ccccc3)OC(=O)[C@H]1[C@@H]2C(=O)Nc1nc2ccccc2s1 | 0.666 | -0.037 | 0.0407 | -0.0561 (inactive) | 1.22 | 1.09 | 0.404 | 0.899 | 0.446 | 0.277 | 1.37 | -1 | 0.389 | 1.18 | 0.907 | -0.0778 | -0.262 | -0.129 | 0.373 | 0.912
11 | C=C(C(=O)CC[C@H](OC(C)=O)c1ccccc1OCCO)C(C)C | 0.78 | -0.287 | 0.006 | -1.94 (inactive) | 1.28 | -1.29 | -0.803 | -0.226 | -0.284 | -0.139 | -0.949 | -4.51 | -0.343 | -0.296 | -1.33 | -0.119 | -0.352 | -0.124 | 4.35 | -0.423
12 | [N-]=[N+]=Nc1ccccc1C[C@]1(C(=O)NCc2ccccc2)N=C(c2ccc(OCCCO)cc2)O[C@H]1c1ccccc1N=[N+]=[N-] | 1.04 | 0.236 | 0.778 | 0.716 (inactive) | 1.31 | 0.34 | 0.291 | 0.646 | -0.245 | 1.11 | 1.42 | -2.34 | -0.366 | 1.99 | 0.177 | 0.164 | 0.149 | -0.237 | 1.02 | 1.48
